# Reference: publication PMC7862700, “An all-to-all approach to the identification of sequence-specific readers for epigenetic DNA modifications on cytosine”
# Assays:
# Assay in all cases: DAPPL (digital affinity profiling via proximity ligation, sequencing); 10 mM Tris-HCl pH 7.5, 50 mM NaCl, 1 mM DTT, 4% glycerol, room temperature, 30 min; GST-TFs on glutathione beads, 16-mer random dsDNA library, 0.1% formaldehyde crosslink after washing; high values mean tight binding
# [1] = biological target: T1, FLI1 (Homo sapiens, UniProt Q01543 1-452); settings: protein: recombinant; tags: N-terminal GST; dsDNA, one strand shown
# T1 sequence: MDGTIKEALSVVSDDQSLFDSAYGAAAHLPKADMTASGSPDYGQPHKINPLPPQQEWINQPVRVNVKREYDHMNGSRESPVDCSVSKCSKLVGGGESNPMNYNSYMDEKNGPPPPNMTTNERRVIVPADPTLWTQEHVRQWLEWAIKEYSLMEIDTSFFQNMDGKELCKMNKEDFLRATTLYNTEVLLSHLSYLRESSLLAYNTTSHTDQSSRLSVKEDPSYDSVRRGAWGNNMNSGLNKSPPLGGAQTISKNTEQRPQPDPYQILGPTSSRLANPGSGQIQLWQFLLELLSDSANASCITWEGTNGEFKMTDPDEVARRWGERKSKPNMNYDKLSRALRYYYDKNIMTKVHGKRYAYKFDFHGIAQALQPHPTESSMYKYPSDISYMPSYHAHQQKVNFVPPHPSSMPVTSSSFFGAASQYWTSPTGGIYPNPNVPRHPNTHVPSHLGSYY
# Outline: (§1)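 In yeast, human transcription factors were expressed with a GST fusion, then pulled down on glutathione beads and given DNA barcodes. Pooled with a tag-only sample, they were exposed to 200 nmole of a 16-mer random double-stranded DNA library (Tris/NaCl/DTT/glycerol buffer, room temperature, 30 min), washed, crosslinked with 0.1% formaldehyde, proximity-ligated using BsaI/T4 ligase for 1 h at 37 °C, PCR-amplified and read on an Illumina NextSeq500. Each hexamer's frequency of reads for a factor, divided by the matching frequency for the tag-only sample, gives the binding signal.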
# [2] = biological target: T2, ELK1 (Homo sapiens, UniProt P19419 1-428); settings: protein: recombinant; tags: N-terminal GST; dsDNA, one strand shown
# T2 sequence: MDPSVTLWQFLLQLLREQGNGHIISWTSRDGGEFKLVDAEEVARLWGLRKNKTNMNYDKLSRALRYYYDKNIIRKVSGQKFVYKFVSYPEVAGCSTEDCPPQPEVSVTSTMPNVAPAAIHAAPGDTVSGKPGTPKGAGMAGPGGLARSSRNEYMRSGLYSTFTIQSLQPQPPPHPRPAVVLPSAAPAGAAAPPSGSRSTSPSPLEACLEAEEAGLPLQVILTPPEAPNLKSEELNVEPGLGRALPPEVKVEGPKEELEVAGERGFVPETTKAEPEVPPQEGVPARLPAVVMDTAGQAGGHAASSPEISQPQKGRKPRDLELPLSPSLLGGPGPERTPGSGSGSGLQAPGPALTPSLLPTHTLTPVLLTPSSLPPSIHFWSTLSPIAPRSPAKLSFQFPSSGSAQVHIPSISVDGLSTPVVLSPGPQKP
# Outline: as §1
# [3] = biological target: T3, GABPA (Homo sapiens, UniProt Q06546 1-454); settings: protein: recombinant; tags: N-terminal GST; dsDNA, one strand shown
# T3 sequence: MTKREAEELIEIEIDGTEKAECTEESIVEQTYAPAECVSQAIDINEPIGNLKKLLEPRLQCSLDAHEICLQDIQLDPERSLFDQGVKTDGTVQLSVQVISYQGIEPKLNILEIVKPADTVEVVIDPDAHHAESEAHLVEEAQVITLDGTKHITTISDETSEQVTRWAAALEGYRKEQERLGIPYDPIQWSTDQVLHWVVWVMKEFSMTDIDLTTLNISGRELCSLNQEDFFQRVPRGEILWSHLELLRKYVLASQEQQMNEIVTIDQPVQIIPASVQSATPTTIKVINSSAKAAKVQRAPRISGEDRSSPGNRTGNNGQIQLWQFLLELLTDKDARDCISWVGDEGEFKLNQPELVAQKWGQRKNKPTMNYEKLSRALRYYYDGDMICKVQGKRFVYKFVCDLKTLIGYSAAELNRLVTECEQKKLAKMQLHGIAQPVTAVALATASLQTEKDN
# Outline: as §1
# [4] = biological target: T4, ERG (Homo sapiens, UniProt P11308 1-479); settings: protein: recombinant; tags: N-terminal GST; dsDNA, one strand shown
# T4 sequence: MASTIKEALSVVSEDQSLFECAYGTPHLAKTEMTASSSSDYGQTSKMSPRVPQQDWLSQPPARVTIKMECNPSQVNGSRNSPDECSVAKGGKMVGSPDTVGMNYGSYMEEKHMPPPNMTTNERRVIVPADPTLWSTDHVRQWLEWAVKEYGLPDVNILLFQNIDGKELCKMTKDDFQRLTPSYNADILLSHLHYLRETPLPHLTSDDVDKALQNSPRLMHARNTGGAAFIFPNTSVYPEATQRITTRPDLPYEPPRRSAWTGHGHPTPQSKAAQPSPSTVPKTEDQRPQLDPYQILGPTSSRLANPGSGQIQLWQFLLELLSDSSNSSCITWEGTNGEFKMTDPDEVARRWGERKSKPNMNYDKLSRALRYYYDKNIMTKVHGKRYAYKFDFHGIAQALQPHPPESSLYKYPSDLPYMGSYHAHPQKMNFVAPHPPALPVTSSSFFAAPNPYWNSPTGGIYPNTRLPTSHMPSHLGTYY
# Outline: as §1
# [5] = biological target: ELF1 (Homo sapiens, UniProt P32519 1-619); settings: protein: recombinant; tags: N-terminal GST; dsDNA, one strand shown
# Outline: as §1
# [6] = biological target: T5, EHF (Homo sapiens, UniProt Q9NZC4 1-300); settings: protein: recombinant; tags: N-terminal GST; dsDNA, one strand shown
# T5 sequence: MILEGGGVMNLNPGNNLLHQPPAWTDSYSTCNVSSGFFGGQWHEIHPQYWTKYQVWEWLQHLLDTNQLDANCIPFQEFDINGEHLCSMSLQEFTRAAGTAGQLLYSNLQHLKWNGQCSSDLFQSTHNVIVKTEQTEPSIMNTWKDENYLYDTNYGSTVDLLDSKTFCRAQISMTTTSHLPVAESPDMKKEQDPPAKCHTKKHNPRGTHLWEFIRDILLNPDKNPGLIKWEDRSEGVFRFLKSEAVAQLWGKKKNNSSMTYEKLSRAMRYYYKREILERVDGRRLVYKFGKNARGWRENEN
# Outline: as §1
# [7] = biological target: SPI1 (Homo sapiens, UniProt P17947 1-270); settings: protein: recombinant; tags: N-terminal GST; dsDNA, one strand shown
# Outline: as §1
# [8] = biological target: SPIB (Homo sapiens, UniProt Q01892 1-262); settings: protein: recombinant; tags: N-terminal GST; dsDNA, one strand shown
# Outline: as §1
# [9] = biological target: T6, ELK3 (Homo sapiens, UniProt P41970 1-407); settings: protein: recombinant; tags: N-terminal GST; dsDNA, one strand shown
# T6 sequence: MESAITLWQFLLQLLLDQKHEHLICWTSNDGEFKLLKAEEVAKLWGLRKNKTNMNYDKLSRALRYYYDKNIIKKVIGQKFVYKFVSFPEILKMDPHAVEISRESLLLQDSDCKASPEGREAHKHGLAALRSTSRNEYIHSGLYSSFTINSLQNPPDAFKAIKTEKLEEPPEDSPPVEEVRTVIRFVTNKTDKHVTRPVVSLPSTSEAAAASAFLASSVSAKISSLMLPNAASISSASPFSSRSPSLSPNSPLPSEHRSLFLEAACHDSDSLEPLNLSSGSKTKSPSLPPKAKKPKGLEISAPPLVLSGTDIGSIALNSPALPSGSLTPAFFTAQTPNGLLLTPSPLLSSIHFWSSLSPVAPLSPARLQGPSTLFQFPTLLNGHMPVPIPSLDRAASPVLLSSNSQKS
# Outline: as §1
# [10] = biological target: T7, FEV (Homo sapiens, UniProt Q99581 1-238); settings: protein: recombinant; tags: N-terminal GST; dsDNA, one strand shown
# T7 sequence: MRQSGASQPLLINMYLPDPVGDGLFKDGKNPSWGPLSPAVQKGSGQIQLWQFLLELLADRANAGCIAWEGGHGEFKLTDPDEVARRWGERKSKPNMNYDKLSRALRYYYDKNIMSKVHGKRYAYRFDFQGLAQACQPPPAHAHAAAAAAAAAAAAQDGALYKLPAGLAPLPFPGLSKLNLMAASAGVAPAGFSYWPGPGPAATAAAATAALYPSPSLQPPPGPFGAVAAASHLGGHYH
# Outline: as §1
# [11] = biological target: ETV5 (Homo sapiens, UniProt P41161 1-510); settings: protein: recombinant; tags: N-terminal GST; dsDNA, one strand shown
# Outline: as §1
# [12] = biological target: HSF1 (Homo sapiens, UniProt Q00613 1-529); settings: protein: recombinant; tags: N-terminal GST; chain copies: 3; dsDNA, one strand shown
# Outline: as §1
# [13] = biological target: T8, SPIC (Homo sapiens, UniProt Q8N5J4 1-248); settings: protein: recombinant; tags: N-terminal GST; dsDNA, one strand shown
# T8 sequence: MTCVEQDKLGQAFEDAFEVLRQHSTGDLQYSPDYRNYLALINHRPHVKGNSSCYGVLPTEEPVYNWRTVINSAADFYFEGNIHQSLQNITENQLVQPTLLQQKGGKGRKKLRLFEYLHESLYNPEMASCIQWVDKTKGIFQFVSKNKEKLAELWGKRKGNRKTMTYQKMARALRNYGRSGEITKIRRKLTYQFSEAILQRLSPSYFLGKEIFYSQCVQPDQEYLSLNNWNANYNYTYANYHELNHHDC
# Outline: as §1
# [14] = biological target: ELF4 (Homo sapiens, UniProt Q99607 1-663); settings: protein: recombinant; tags: N-terminal GST; dsDNA, one strand shown
# Outline: as §1
# [15] = biological target: T9, ELK4 (Homo sapiens, UniProt P28324-2 1-405); settings: protein: recombinant; tags: N-terminal GST; dsDNA, one strand shown
# T9 sequence: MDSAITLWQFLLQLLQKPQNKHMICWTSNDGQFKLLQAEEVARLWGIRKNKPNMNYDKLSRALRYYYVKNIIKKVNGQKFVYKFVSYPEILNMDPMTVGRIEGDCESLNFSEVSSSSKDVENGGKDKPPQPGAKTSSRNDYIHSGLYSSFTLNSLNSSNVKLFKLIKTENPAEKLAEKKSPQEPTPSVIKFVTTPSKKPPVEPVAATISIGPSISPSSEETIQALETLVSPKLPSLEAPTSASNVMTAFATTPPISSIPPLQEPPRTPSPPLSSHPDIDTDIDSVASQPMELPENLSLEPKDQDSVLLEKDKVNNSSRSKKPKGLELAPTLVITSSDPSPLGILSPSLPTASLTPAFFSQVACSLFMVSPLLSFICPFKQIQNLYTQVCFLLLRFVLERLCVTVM
# Outline: as §1
# [16] = biological target: T10, ETV2 (Homo sapiens, UniProt O00321 1-342); settings: protein: recombinant; tags: N-terminal GST; dsDNA, one strand shown
# T10 sequence: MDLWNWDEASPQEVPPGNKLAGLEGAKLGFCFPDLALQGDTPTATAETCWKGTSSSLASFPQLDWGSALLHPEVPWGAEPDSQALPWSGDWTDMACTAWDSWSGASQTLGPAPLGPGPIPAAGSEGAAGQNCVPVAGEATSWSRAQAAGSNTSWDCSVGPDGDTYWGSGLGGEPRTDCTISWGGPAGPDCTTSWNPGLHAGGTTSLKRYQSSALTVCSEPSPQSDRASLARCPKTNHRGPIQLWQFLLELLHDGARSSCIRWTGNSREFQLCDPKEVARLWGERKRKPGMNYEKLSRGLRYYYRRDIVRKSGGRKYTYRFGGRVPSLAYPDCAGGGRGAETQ
# Outline: as §1
# [17] = biological target: T11, ELF3 (Homo sapiens, UniProt P78545 1-371); settings: protein: recombinant; tags: N-terminal GST; dsDNA, one strand shown
# T11 sequence: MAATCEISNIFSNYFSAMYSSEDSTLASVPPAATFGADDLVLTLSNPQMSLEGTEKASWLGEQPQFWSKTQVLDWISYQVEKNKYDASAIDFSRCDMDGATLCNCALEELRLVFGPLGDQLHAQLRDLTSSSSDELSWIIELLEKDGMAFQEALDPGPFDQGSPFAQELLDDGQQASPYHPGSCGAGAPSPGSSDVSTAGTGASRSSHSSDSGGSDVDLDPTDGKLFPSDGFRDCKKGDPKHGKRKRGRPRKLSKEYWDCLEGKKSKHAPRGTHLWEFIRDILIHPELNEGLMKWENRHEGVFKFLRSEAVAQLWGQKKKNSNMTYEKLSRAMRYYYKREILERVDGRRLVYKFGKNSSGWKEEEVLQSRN
# Outline: as §1
# [18] = biological target: ETV1 (Homo sapiens, UniProt P50549 1-477); settings: protein: recombinant; tags: N-terminal GST; dsDNA, one strand shown
# Outline: as §1
# Sequence of ELF1 (P32519 whole entry): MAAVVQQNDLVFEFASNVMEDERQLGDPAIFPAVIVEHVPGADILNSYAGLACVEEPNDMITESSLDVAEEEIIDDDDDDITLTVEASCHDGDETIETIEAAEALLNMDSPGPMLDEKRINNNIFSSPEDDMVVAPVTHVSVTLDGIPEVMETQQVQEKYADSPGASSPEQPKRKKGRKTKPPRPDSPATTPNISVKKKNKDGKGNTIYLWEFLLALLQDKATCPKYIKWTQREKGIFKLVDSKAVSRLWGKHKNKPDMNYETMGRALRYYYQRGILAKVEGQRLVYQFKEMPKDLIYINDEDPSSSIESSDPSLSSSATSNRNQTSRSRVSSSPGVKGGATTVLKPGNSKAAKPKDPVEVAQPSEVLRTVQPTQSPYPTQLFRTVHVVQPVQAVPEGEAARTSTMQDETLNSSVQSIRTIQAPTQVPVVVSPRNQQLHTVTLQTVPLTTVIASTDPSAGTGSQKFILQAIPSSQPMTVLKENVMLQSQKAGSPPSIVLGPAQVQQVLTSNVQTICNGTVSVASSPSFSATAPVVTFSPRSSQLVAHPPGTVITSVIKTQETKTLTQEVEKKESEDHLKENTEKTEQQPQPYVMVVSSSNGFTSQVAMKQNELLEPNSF
# Sequence of HSF1 (Q00613 whole entry): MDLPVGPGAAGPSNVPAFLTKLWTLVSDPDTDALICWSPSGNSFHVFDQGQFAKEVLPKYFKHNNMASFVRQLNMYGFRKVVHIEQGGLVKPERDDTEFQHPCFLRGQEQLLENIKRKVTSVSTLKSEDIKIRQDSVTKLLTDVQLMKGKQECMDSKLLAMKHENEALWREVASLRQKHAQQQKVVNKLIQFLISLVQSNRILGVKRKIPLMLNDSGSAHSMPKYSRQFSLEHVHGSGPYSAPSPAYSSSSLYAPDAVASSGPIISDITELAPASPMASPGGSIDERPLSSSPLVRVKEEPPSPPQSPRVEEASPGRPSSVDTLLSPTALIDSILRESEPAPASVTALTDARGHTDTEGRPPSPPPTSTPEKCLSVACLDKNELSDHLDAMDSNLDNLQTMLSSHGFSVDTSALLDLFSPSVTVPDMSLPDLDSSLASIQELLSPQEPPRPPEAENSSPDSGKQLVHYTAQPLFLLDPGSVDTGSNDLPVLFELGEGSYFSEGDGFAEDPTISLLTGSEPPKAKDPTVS
# Sequence of ETV1 (P50549 whole entry): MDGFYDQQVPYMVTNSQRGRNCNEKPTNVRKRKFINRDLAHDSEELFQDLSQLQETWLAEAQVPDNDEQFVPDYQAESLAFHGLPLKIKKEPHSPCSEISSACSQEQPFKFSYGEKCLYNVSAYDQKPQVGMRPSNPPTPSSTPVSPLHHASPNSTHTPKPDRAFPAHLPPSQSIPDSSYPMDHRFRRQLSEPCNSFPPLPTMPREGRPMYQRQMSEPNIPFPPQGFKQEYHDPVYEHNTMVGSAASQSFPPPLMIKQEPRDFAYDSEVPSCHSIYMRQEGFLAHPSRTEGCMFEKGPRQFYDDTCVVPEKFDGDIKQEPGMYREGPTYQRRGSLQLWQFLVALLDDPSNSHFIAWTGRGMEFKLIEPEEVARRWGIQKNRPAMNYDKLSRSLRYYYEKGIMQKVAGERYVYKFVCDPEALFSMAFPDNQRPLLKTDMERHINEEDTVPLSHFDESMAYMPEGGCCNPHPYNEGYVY
# Sequence of SPIB (Q01892 whole entry): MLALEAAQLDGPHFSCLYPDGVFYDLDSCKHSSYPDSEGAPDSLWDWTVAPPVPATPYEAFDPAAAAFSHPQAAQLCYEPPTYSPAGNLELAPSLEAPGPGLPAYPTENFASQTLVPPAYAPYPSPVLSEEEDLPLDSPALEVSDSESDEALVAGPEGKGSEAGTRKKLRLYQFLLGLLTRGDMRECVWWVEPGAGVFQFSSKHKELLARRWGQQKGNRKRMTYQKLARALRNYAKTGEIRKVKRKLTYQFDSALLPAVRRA
# Sequence of ELF4 (Q99607 whole entry): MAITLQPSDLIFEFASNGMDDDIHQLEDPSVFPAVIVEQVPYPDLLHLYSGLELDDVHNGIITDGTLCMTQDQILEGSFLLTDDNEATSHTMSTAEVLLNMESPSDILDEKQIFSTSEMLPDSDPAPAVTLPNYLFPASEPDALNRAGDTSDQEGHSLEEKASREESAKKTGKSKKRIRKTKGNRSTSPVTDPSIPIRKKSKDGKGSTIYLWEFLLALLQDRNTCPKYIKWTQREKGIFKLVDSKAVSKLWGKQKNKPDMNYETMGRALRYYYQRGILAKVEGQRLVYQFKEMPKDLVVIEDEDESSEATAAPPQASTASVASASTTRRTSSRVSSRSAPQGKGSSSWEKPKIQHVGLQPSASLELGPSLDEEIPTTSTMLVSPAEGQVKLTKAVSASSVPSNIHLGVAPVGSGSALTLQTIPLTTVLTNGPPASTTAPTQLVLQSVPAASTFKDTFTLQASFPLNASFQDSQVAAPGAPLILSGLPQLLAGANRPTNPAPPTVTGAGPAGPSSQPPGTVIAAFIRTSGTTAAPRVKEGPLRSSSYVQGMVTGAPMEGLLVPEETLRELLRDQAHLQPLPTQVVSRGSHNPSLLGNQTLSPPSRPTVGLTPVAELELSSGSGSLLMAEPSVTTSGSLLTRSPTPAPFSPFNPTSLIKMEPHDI
# Sequence of ETV5 (P41161 whole entry): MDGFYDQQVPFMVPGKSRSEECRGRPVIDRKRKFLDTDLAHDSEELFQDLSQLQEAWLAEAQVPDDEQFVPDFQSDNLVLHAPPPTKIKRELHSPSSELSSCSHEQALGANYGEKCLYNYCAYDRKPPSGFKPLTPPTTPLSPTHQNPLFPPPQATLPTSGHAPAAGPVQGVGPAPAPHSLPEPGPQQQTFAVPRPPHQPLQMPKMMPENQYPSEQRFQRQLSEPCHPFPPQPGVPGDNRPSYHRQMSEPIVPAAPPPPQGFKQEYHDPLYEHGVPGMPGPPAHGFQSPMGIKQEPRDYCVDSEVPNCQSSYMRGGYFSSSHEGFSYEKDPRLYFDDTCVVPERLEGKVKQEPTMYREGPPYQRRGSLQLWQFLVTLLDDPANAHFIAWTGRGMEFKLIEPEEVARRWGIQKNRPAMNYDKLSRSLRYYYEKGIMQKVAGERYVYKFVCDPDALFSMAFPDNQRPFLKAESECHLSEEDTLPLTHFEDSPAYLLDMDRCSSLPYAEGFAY
sequence,measurement,setting,value
ACTGCC,binding signal,[1],"1.47 fold enrichment (6-mer frequency, TF over GST control)"
same,binding signal,[2],"1.44 fold enrichment (6-mer frequency, TF over GST control)"
same,binding signal,[3],"1.44 fold enrichment (6-mer frequency, TF over GST control)"
same,binding signal,[4],"1.44 fold enrichment (6-mer frequency, TF over GST control)"
same,binding signal,[5],"1.42 fold enrichment (6-mer frequency, TF over GST control)"
same,binding signal,[6],"1.46 fold enrichment (6-mer frequency, TF over GST control)"
same,binding signal,[7],"1.48 fold enrichment (6-mer frequency, TF over GST control)"
same,binding signal,[8],"1.41 fold enrichment (6-mer frequency, TF over GST control)"
same,binding signal,[9],"1.3 fold enrichment (6-mer frequency, TF over GST control)"
same,binding signal,[10],"1.39 fold enrichment (6-mer frequency, TF over GST control)"
same,binding signal,[11],"1.38 fold enrichment (6-mer frequency, TF over GST control)"
same,binding signal,[12],"1.06 fold enrichment (6-mer frequency, TF over GST control)"
same,binding signal,[13],"1.61 fold enrichment (6-mer frequency, TF over GST control)"
same,binding signal,[14],"1.39 fold enrichment (6-mer frequency, TF over GST control)"
same,binding signal,[15],"1.31 fold enrichment (6-mer frequency, TF over GST control)"
same,binding signal,[16],"1.16 fold enrichment (6-mer frequency, TF over GST control)"
same,binding signal,[17],"1.24 fold enrichment (6-mer frequency, TF over GST control)"
same,binding signal,[18],"1.3 fold enrichment (6-mer frequency, TF over GST control)"
